Active and inactive are the calls of the source.
These compounds were tested against NADPH oxidase 4 (Homo sapiens) (UniProt Q9NPH5) (assay: compounds shifting NOX4 Amplex Red fluorescence – cell-based, HEK293-NOX4, tetracycline-induced, NOX inhibitor project, primary screen (AID 1160)). Details: HEK293-NOX4, Amplex Red H2O2 fluorescence, 45 min; higher = more signal, called active from +8 up or from −8 down.
Sequence of NADPH oxidase 4 (Homo sapiens) (Q9NPH5 whole entry, looked up): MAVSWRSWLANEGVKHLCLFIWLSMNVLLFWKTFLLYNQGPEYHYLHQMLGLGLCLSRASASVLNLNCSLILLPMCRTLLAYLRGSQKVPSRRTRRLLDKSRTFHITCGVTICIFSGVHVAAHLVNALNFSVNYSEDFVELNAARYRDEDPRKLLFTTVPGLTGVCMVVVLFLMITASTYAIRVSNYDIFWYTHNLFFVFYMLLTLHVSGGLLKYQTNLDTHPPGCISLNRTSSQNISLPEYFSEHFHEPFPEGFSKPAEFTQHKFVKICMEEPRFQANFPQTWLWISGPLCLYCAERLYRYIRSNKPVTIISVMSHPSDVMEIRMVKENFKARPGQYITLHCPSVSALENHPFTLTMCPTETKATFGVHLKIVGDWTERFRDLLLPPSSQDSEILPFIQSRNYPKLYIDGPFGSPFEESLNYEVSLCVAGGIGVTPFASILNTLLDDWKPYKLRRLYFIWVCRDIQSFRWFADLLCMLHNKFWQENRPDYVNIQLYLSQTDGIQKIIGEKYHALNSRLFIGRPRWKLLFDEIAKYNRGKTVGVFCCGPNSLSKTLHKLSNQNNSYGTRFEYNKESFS

z-score, inactive:
C=C(C)c1cc2c(c(CCCCCC)n1)[Si](C(C)C)(C(C)C)OC2 -0.933, COc1ccc(NC(=O)O[C@H]2[C@H](OC(=O)Nc3ccccc3)[C@H](OC(=O)Nc3ccccc3)[C@@H](OC)O[C@@H]2CO)cc1 -0.11, CCCCC(O)C1C=CC2C(=O)N(c3ccccc3)C(=O)C2N1Nc1ccc(C(C)C)cc1 (configuration not stated) -3.21, [N-]=[N+]=NCc1ccccc1C[C@@]1(C(=O)N2CCOCC2)N=C(c2ccc(OCCCO)cc2)O[C@@H]1c1ccccc1 -1.12, CC(c1ccccc1)C(O)C1C=CC2C(=O)N(c3ccccc3)C(=O)C2N1Nc1ccc([N+](=O)[O-])cc1 (configuration not stated) -1.18, COc1ccc(CN(C2=CC[C@@]3(C(N)=O)C(=O)C(Cl)=C(Cl)C(=O)[C@@]3(C#N)C2)S(=O)(=O)c2ccc(Br)cc2)cc1 -0.275, COC(=O)CCCCCCC(=O)Nc1ccc(NC(=O)CCCC[P+](c2ccccc2)(c2ccccc2)c2ccccc2)cc1 0.429, CC(C)N1C(=O)C[C@@](C(=O)NCCCN(C)C)(c2ccc([N+](=O)[O-])cc2)[C@H]1c1ccc(CO)cc1 0.334, CCOC(=O)C1=CC[C@@H](c2ccc(OCc3ccccc3)c(OC)c2)N(S(=O)(=O)c2ccc(C)cc2)[C@H]1c1ccc(SC)cc1 0.0161, COC(=O)c1c2oc(c1C(=O)OC)C(=O)N(C)Cc1cn(nn1)C[C@H](Cc1ccccc1)NC(=O)N[C@H](CO)CC2 0.338, O=C1OCC=C[C@H]2OC34C=CCN(Cn5nnc6ccccc65)C(=O)[C@H]3N(CCCO)C(=O)[C@@H]4[C@@H]12 (some centres not stated) -1.42, C[C@@H]1ON(c2ccc(C(=O)OC(C)(C)C)cc2)[C@H](c2ccc(O)cc2)[C@H]1C(=O)N1C(=O)OC[C@H]1Cc1ccccc1 -0.43, COCCOC(=O)N1C(=O)[C@@]2(c3cc(C#CC4=CCCCC4)ccc31)[C@H](C(N)=O)[C@H]1C(=O)O[C@H](c3ccccc3)[C@H](c3ccccc3)N1[C@@H]2c1ccccc1OCCO 0.932, COC(=O)[C@@]1(Cc2ccc(OC)cc2)[C@@H]2C(=CC(=O)[C@H]2CC(=O)C(=O)N(C)C)CN1C(=O)c1ccccc1 1.39, C=CC1c2cc(O)c(OC)cc2CCN1Cc1cc2c(cc1Br)OCO2 (configuration not stated) -3.87, C=CCC(OC(C)=O)[C@@H]1[C@@H](N(Cc2cc3ccccc3o2)C(=O)c2ccc(C)cc2)c2cc(OCCCO)ccc2N1C(=O)Cc1ccc(OC)cc1 (some centres not stated) 0.652, COc1cc(OC)c(C(O)C2C=CC3C(=O)N(c4ccccc4)C(=O)C3N2Nc2ccccc2)cc1Br (configuration not stated) -4.38, Cc1ccc(S[C@]2(C(=O)NCC(F)(F)F)CC(=O)N(Cc3ccccc3)[C@@H]2c2ccc(CO)cc2I)cc1 -1.33, COC(=O)c1ccc([C@H](NC(=O)c2ccco2)[C@]2(C)C[C@H]2C2CCCCC2)cc1 -2.56, NC(N)=NCCCn1cc(CNC(=O)[C@@H](N)Cc2ccccc2)nn1 0.227, COC(=O)c1nc2oc1CC[C@@H](CO)NC(=O)N(C)Cc1cnnn1C[C@H](Cc1ccccc1)NC2=O 1.35, COCCOC(=O)N1C(=O)[C@@]2(c3cc(C#CC4=CCCCC4)ccc31)[C@H](c1ccc(OCCO)cc1)N1[C@H](c3ccccc3)[C@H](c3ccccc3)OC(=O)[C@H]1[C@@H]2C(=O)N1CCN(c2ncccn2)CC1 -0.623, CC(C)(C)OC(=O)CC[C@]1(C(=O)NCC(O)CO)N=C(c2ccc(OCCCO)cc2)O[C@H]1c1ccccc1 (some centres not stated) 0.678, O=C1O[C@H](c2ccccc2)[C@H](c2ccccc2)N2[C@H]1[C@@H](C(=O)Nc1nc3ccccc3s1)[C@]1(C(=O)Nc3ccccc31)[C@H]2c1ccc(OCCO)cc1 0.4, C=CC[C@]1(C(=O)NCCN2CCOCC2)N=C(c2ccc(OCCCO)cc2)O[C@H]1c1ccccc1CN=[N+]=[N-] 1.16, COCCCNC(=O)[C@@]1(Cc2ccccc2CN=[N+]=[N-])N=C(c2ccc(OCCCO)cc2)O[C@H]1c1ccccc1 -0.298, CN(C)C(=O)[C@@]1(CCS(=O)(=O)c2ccccc2)N=C(c2ccc(OCCCO)cc2)O[C@H]1c1ccccc1 0.114

Reference: PubChem BioAssay
